Sampled rows, rich in hits. Any-hit rate of the full collection: about 8.3%.
FMDV inh = foot and mouth disease virus antiviral activity; FMDV antiviral cell-based qHTS; Potency, µM (doses to about 57.9 µM), without a hit: top-dose activity change, negative = inhibition, usual class: inhibitors; actives 1.2% (n = 410,000); AID 1159524; calls by dose curve; tested in HEK293T cells; also: read-out not given here; potency is read from the fitted curve at half-maximal effect; nearly all actives have a fitted effect of over 45% in size
HCMV antiviral = inhibitors of human cytomegalovirus. HFF cells, HCMV-luciferase reporter, 72 h; active compounds read low. activity change, negative = inhibition, % at 57.5 µM. actives 4.5% (n = 410,000). AID 1259415; in the data active = activity change below about -60%; inconclusive = no clear call, values can overlap the other calls; inactive = above about -39%
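HFF cells seeded 16 h at 37C, treated with compounds, infected with luciferase-reporter HCMV at MOI 1 PFU/cell; luciferase read at 72 h post infection, normalized to buffer-only and Salinomycin controls.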
MARV entry inh = blocks Marburg virus binding to or entry into cells; Marburg virus pseudotyped entry inhibition, cell reporter; Potency, µM (highest dose often 37.8 µM), without a hit: top-dose activity change, negative = inhibition, usual class: inhibitors; actives 1.8% (n = 300,000); calls by dose curve; tested in HEK293 cells; also: potency is read from the fitted curve at half-maximal effect
HCV inhibitor = inhibitors of hepatitis C virus infection. AID 651820. actives 3.4% (n = 340,000). Potency, µM (highest dose often 41.8 µM), for the others: top-dose activity change, negative = inhibition, usual class: inhibitors. Huh7.5.1 HCVcc-Cre infection, luciferase reporter, 44 h; also: potency is read from the fitted curve at half-maximal effect
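Luciferase read-out (15 sec integration) after a 15 min room-temperature substrate step quantifies HCVcc-Cre infection. Cells, 1,000 per well, had compound added 4 h post-plating, then virus at ~0.5 moi, and were cultured 44 h.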
LASV entry inh = Lassa virus entry inhibition. actives 1.2% (n = 300,000). AID 540256. Lassa virus pseudotype entry inhibition, cell reporter. Potency, µM (titrated, usually from 37.9 µM), inactives show at the top dose activity change, negative = inhibition, most hits filed as inhibitors; calls by dose curve; tested in HEK293 cells; also: potency is read from the fitted curve at half-maximal effect; nearly all actives have a fitted effect of over 50% in size
FBPA Giardia inh = inhibitors of Giardia lamblia fructose-1,6-bisphosphate aldolase | A8B2U2 | purified Giardia FBPA | Potency, µM (doses to about 59.6 µM), for inactives: at the highest dose activity, negative = inhibition, hits mostly inhibitors | actives 0.71% (n = 290,000) | AID 2451; also: potency is read from the fitted curve at half-maximal effect; nearly all actives have a fitted effect of over 55% in size
Target sequence (A8B2U2 whole entry, looked up): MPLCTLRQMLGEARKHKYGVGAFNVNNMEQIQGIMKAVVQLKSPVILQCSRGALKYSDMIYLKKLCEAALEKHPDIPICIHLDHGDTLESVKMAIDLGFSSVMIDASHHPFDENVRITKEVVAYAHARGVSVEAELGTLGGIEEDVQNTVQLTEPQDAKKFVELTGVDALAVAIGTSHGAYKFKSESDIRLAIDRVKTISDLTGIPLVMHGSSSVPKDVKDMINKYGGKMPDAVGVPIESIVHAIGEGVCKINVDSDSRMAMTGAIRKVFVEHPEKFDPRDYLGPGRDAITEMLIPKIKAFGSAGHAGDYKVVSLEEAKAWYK
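Giardia FBPA (40 nM reagent) was preincubated 10 min at RT with compound (up to 57.5 uM final), then substrate plus GAPDH/TPI/NAD/arsenate coupling system with diaphorase/resazurin was added; resorufin fluorescence (525/598 nm) was read after 20 min.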
* = called active by the depositor; ? = inconclusive; . = not tested or not shown; + = active, no number; [ ] = dose if it differs, or a comment. Unless noted, calls follow the shape of the dose curve; as a rule, active = well fitted curve in the direction sought with a large enough effect; inconclusive = small, poorly fitted or top-dose-only effect, or another doubt; inactive = no such curve, though single readings can be large; an effect the other way counts as inactive or inconclusive. % is scaled to controls: 0 for no effect and ±100 for the full control effect.

SMILES	FMDV inh	HCMV antiviral	MARV entry inh	HCV inhibitor	LASV entry inh	FBPA Giardia inh
C/C(=N/NS(=O)(=O)c1ccc(CC(C)C)cc1)c1ccncc1	26%	-66*	.	?	.	.
COC(=O)CNC(c1ccccc1)c1cc(Br)ccc1NC(=O)CNC(=O)OCc1ccccc1 (centres undefined)	-23%	.	?	-30%	?	-3%
Cc1ccc(NS(=O)(=O)c2cc(NC(=O)C(C)Oc3ccccc3)ccc2C)c(C)c1 (centres undefined)	13%	-7	4.6µM*	?	?	2%
COc1ccc([C@]23Cc4cc(OC)c(OC)cc4C(O2)c2c(cc(C)oc2=O)O3)cc1	.	.	?	.	.	-4%[12.9 µM]
COC(=O)CCn1nnc(-c2cccs2)n1	-18%	-11	6%	3%	8%	1%
O=S(=O)(NC1CCCC1)OCC(Cl)(Cl)Cl	24%	-63*	.	0.32µM*	.	4%
C=CC1=C2C=C(C3CC3)N(CCCCO)C=C2C(=O)C(C)(OC(=O)c2ccco2)C1=O (centres undefined)	.	.	-7%[14.2 µM]	.	.	?
OCCN1CCN(c2nc(-c3ccccc3)c3cc(Br)ccc3n2)CC1	-8%	-62*	?	-13%	?	-6%
N/C(=N\OC(=O)c1ccc([N+](=O)[O-])cc1Cl)c1ccccn1	16µM*	-72*	?	?	?	21%
CN(C)c1ccc(C(C(=O)NCC2CCCO2)N(C(=O)c2snc(C(N)=O)c2N)c2ccccc2)cc1 (centres undefined)	-14%	7	?	-1%	24%[46.1 µM]	.
O=C(NC1CC(=O)N(c2ccc(F)cc2)C1)C1CCCC1 (centres undefined)	-8%	-12	.	.	13%[46.1 µM]	.
O=C(C[C@@H]1C/C=C\C[C@@H](NC(=O)OCC2c3ccccc3-c3ccccc32)C(=O)OC[C@@H](Cc2ccccc2)NC1=O)NCCO	-11%	-32	.	2µM*	.	.
COC(=O)c1ccc(/C=C2\SC(=S)N(CCCC(=O)NCCCN3CCOCC3)C2=O)cc1	-9%	?	?	-6%	.	.
CC(C)(C)OC(=O)N1CC[C@H]1COc1cnc[c]([Sn]([CH3])([CH3])[CH3])c1	.	.	.	.	.	1%[12.9 µM]
CC(=O)Nc1ccc(N(C(=O)Cc2c[nH]c3ccccc23)C(C(=O)NC2CCCCC2)c2ccco2)cc1 (centres undefined)	10%	?	-16%	?	5.8µM*	8%
c1cncc(CNc2cc(-c3ccc4c(c3)OCO4)ncn2)c1	59%	.	.	.	.	?
Cn1cccc1C(=O)N1CCC[C@@]2(CCN(c3ccncc3)C2)C1	-6%	.	.	.	.	6%
COc1ccc(NC(=O)c2ccc3c(=O)n(-c4ccc(OC)cc4OC)c(=S)[nH]c3c2)c(OC)c1	?	-24	-24%	-12%	-9%	-7%
COc1ccc(OC)c(NC(=O)CSc2nc3n[nH]c(C)c3c(=N)n2-c2cccc(Cl)c2C)c1	?	?	18µM*	?	-6%[46.1 µM]	-3%
COc1cc2ccccc2cc1C(=O)N(CCN(C)C)c1nc2ccc(C)cc2s1	-15%	-8	4.5µM*	6.3µM*	?	-21%
c1ccc(CC2CCN(c3nnnn3-c3ccccc3)CC2)cc1	?	-2	-11%	-5%	?	16%
CCn1c(COc2ccc(=O)n(-c3ccccc3)n2)nnc1SCc1ccccc1C	-20%	-65*	-20%	17%	-16%	6%
CC(C)Cc1ccc(CN2CCCC(NC(=O)c3cnc4ccccn4c3=O)C2)cc1 (centres undefined)	?	-23	-18%[46.1 µM]	-11%	?	.
CCCCCCCCCCOC(=O)Cn1c(COc2ccccc2)[n+](C)c2ccccc21	35µM*	-40	.	?	.	3%
CCc1ccc(/C=C2\SC(=S)N(CCCC(=O)N3CCCC3)C2=O)cc1	-4%	-99*	.	.	.	.
SMILES	FMDV inh	HCMV antiviral	MARV entry inh	HCV inhibitor	LASV entry inh	FBPA Giardia inh
O=S1(=O)c2c(F)cccc2O[C@@H](COCc2ccccc2)CN1CCc1ccc(F)cc1	-28%	-21	.	10µM*	?	.
Cc1ccc(-c2noc(CCCC(=O)NC3CCCC3)n2)cc1	-26%	-80*	?	?	-26%[46.1 µM]	-9%
O=C(NN1C(=O)c2ccc(-c3ccc4c(c3)C(=O)N(NC(=O)c3cccnc3)C4=O)cc2C1=O)c1cccnc1	1%	-77*	-10%	4%	20%[46.1 µM]	5%
CCc1nnc(NC(=O)c2nc(S(=O)(=O)Cc3cccc(C)c3)ncc2Cl)s1	4.5µM*	-101*	?	11µM*	?	?
CN(CCc1ccccc1)C(=O)c1ccc(NC(=O)Cc2ccc(NC(=O)C3CCN(C(=O)CCc4ccccc4)CC3)cc2)cc1	?	-88*	.	25µM*	.	.
CCOc1ccc2nc(C)cc(Nc3ccccc3OCC)c2c1	-4%	?	.	.	?	.
Cc1ccc(-c2csc(NC(=O)c3ccc(Br)cc3)c2C(=O)O)cc1	8%	-95*	1.3µM*	0%	?	?
COc1ccccc1Oc1nc(-c2ccccc2)cc(C)c1S(C)(=O)=O	0%	-13	?	?	-18%	1%
COc1ccc(NCc2cc3cc4c(cc3n(CC(=O)Nc3cc(C)ccc3C)c2=O)OCCO4)cc1	-21%	-73*	.	.	5%[46.1 µM]	.
Cc1cccc2sc(N(CCCN(C)C)C(=O)c3ccc(C(=O)c4ccccc4)cc3)nc12	-6%	-72*	?	?	-29%[46.1 µM]	.
Cc1csc(NC(=O)CSc2ncc(-c3ccccc3)[nH]2)n1	2%	-98*	-3%	14%	3%	-5%
CC1CCCN(c2ncnc3c2cnn3-c2ccc(F)cc2)C1 (centres undefined)	18µM*	-80*	.	.	-5%[46.1 µM]	.
CC(=O)N1CCOCC1c1cc(C(=O)Nc2ccccc2)no1 (centres undefined)	20%	?	.	.	.	.
COc1ccc(-n2c(=S)[nH]c3cc(C(=O)Nc4ccc(C)c(F)c4)ccc3c2=O)c(OC)c1	-17%	-76*	?	11µM*	?	28%
CCOc1ccccc1N1CC(O)=C(c2nc3ccccc3s2)C1=N	.	-8	5.8µM*	?	?	?
O=C(CN1CCSC1=O)N1CCN(S(=O)(=O)c2ccccc2)CC1	-15%	6	.	17%	.	.
O=c1[nH]c2ccccc2n1C1CCN(C(c2ccccc2)c2nnnn2-c2ccc3c(c2)OCCO3)CC1 (centres undefined)	-26%	-86*	.	.	.	.
CC(C)(C)c1csc(NC(=O)CSc2nc3ccccc3c(=O)[nH]2)n1	-25%	-107*	-5%	15%	9%	-3%
COc1ccc(CNC(=O)c2c(N)n(CCCN3CCOCC3)c3nc4ccccc4nc23)cc1	?	-26	16µM*	?	23µM*	-26%
c1ccc(-c2ccc(-c3cn4c(n3)CCC4)cc2)cc1	?	-62*	7.1µM*	?	10µM*	-6%
CCCCCCCCCCC1=C(C)C(=O)C(OC)=C(OC)C1=O	-21%[97.4 µM]	.	.	.	.	?
